Laboratory results reported in PubChem BioAssay AID1307 (SRMLSC, 2008).
Screen size: about 1,200 compounds; fewer than 10 were called active.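 Rule for the calls: active = inhibition reaching a set limit at one or more tested concentrations; inactive = inhibition under that limit at every dose.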 The list is a sample of the results. Measured potencies and affinities stand elsewhere.

Test: RAM pathway signaling blockade in S. cerevisiae – dose response (AID 1307);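 note: 0% = DMSO vehicle wells and 100% = 10 µM 1-NA-PP1 control; higher inhibition means more yeast growth since RAM block rescues cells from 5-FOA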
Conditions: S. cerevisiae RAM network URA3 reporter, 5-FOA growth OD615, hits give high values, yeast express analog-sensitive mutant Cbk1 kinase; at 100 µM unless noted

Max inhibition, inactive:
CCCCc1ccc(-c2csc(/C(C#N)=C/c3ccc(C)o3)n2)cc1 4.24%
CCC(C)c1ccc(NC(=S)NCc2ccccc2OC)cc1 (stereo unspecified) 5.65%
CCCCC(=O)Nc1ccccc1C(=O)OCC(=O)c1ccc2c(c1)OCCO2 2.31% [at 0.196 µM]
CCOC(=O)N1CCC(N(CCN(C)C)C(=S)Nc2cccc(SC)c2)CC1 2.41% [at 0.782 µM]
CCCN(CCC)c1nc2ccccc2nc1C(C#N)C(=O)OC(C)COC (stereo unspecified) 2.6%
Cc1ccc(-c2ccc(C(=O)NCc3ccccc3)o2)c2ccccc12 3.65%
CC(C)Oc1cccc(C(=O)NC(=S)Nc2cccc(C(F)(F)F)c2)c1 2.41% [at 0.782 µM]
O=C(CN(C(=O)CSc1nnc(COc2ccccc2)o1)c1ccc(F)cc1)NC1CCCC1 2.82%
Cc1ccccc1OCCC(=O)Nc1cccc(S(=O)(=O)Nc2ccccc2Cl)c1 2.67% [at 0.196 µM]
O=S(=O)(NCCSCc1ccc(Cl)cc1Cl)c1ccc2c(c1)OCCO2 2.05% [at 12.5 µM]
CCCCCOP(=O)(OCCCCC)C1(NS(=O)(=O)c2ccccc2)C=CC(=O)c2ccccc21 (stereo unspecified) 2.83%
COc1ccccc1OCC(=O)Nc1ccc(CSc2ccccc2)cc1C 1.56% [at 25 µM]
Cc1ccc(-n2c(SCC(=O)Nc3cccc(S(=O)(=O)NC4=NCCCCC4)c3)nc3ccccc3c2=O)cc1C 11%
CC(C)=CCC/C(C)=C/Cc1c(O)ccc(C(=O)/C=C/c2ccc(O)cc2)c1O 5.39%
CCOc1ccc2nc(SCC(=O)c3ccccc3)sc2c1 3% [at 0.196 µM]
COc1ccc(/C=C2\SC(=S)N(CC(=O)OCC(=O)Nc3ccc([N+](=O)[O-])cc3OC)C2=O)cc1 8.9%
C=CCc1cccc(/C=N/NC(=O)C(C)Nc2ccc(C)cc2)c1O (stereo unspecified) 2.46% [at 0.782 µM]
CCOc1cccc(-c2csc(C3COc4ccccc4O3)n2)c1 (stereo unspecified) 5.04% [at 50 µM]
COc1ccc2c(C)cc(SCC(=O)c3ccc4c(c3)OCO4)nc2c1 4.01%
FC(F)(F)c1nc(N2CCN(c3ccccc3)CC2)nc2c1CCCCC2 3.63%
CCOC(=O)c1c(C)[nH]c(C)c1C(=O)COC(=O)/C=C/c1ccc(Cl)cc1 2.07% [at 0.391 µM]
CCSC1=N/C(=C\c2ccc(-c3ccccc3[N+](=O)[O-])o2)C(=O)S1 5.47% [at 25 µM]
CC1CCCN(C(=O)C(C)Sc2nc(-c3ccccc3)cc(C(F)(F)F)n2)C1 (stereo unspecified) 3.6% [at 25 µM]
CCc1ccc(OCC(=O)N2c3ccccc3CCc3ccccc32)cc1 2.64% [at 3.125 µM]
Fc1ccc(CSc2nnc(Cc3sc(-c4ccccc4)nc3-c3ccccc3)o2)cc1 5.66%
O=C(Nc1ccccc1)C1=C[C@H](C2CCCCC2)C[C@H](OCc2ccc(CO)cc2)O1 4.12%
CCCNS(=O)(=O)c1ccc(CCC(=O)Nc2cc(Cl)ccc2Oc2ccccc2)cc1 1.73%
Cc1cccc(NC(=O)/C(C#N)=C/c2ccc(Sc3ccccc3)o2)c1C 10.5%
CC(C)Oc1ccccc1OCCCCn1cnc2ccccc2c1=O 2.35% [at 6.25 µM]
Cc1ccc(-c2csc(N(CC3CCCO3)C(=O)c3ccco3)n2)cc1 (stereo unspecified) 1.93% [at 12.5 µM]
OCCNc1nc(SCc2ccccc2)nc2sc3c(c12)CCC3 1.56% [at 3.125 µM]
Cc1cc(NC(=O)CSc2nc3ccsc3c(=O)n2Cc2ccccn2)n[nH]1 2.41% [at 12.5 µM]
COC(=O)c1cc2c(ccn2-c2ccc(F)cc2)n1Cc1ccc(OC)cc1 5.52% [at 50 µM]
CCC1(C)CC(CCNS(=O)(=O)c2ccc(C)cc2)(c2ccc(C)cc2)CCO1 (stereo unspecified) 3.04%
Cn1c(N=Nc2ccc(N3CCOCC3)cc2)[n+](C)c2ccccc21 25%
Cc1ccc(SCCNC(=S)Nc2ccc(C)c(C)c2)cc1 4.41% [at 12.5 µM]
Brc1ccc(CSc2nnc(Cc3c[nH]c4ccccc34)o2)cc1 3.66%
CCOCCOC(=O)C(C)Oc1ccc(Oc2nc(Cl)ccc2Cl)cc1 (stereo unspecified) 2.21% [at 25 µM]
CCOc1nc(-c2ccccc2)ccc1-c1noc(COc2ccccc2)n1 3.61% [at 50 µM]
Cc1ccccc1OCC(=O)OCC(=O)c1ccc(OCc2ccccc2)cc1 4.85% [at 50 µM]
COc1ccccc1C(NC(=O)C1CCCCC1)c1c(O)ccc2ccccc12 (stereo unspecified) 5.27%
CCCCC1(Cc2cccc([N+](=O)[O-])c2)C(=O)N(c2ccccc2)N(c2ccccc2)C1=O 4.01% [at 50 µM]
O=C(COC(=O)CCCNC(=O)c1ccc(Cl)cc1)Nc1cc(Cl)c(Cl)cc1Cl 3.97% [at 50 µM]
COc1ccc(C(=O)/C=C/Nc2ccc(S(=O)(=O)Nc3ncccn3)cc2)cc1 7.67%
CCCCOc1ccc(S(=O)(=O)Nc2cc(OC)ccc2OC)cc1 3.71% [at 25 µM]
COc1cc2c(=O)n(Cc3ccco3)c(=O)n(CC(=O)c3ccc(Br)cc3)c2cc1OC 3.72% [at 0.196 µM]
Cc1ccc(SCC(=O)Nc2ccc(F)cc2[N+](=O)[O-])cc1C 2.24%
COc1cc(/C=N/Nc2ccc(Cl)cc2)ccc1OC(=O)c1cccs1 2.6% [at 0.391 µM]
COc1ccc(-c2nc(-c3ccc(O)cc3O)cs2)cc1OC 5.02% [at 3.125 µM]
CCOC(=O)c1cc(C#N)c(Oc2cccc(C(F)(F)F)c2)nc1-c1ccccc1 2.36%
CC(=O)Nc1ccc(-c2cc(-c3ccc(NC(C)=O)cc3)nc(-c3ccc(NC(C)=O)cc3)n2)cc1 13.5%
